Experimental data from PubChem BioAssay (Tox21).
Inconclusive results are not listed. Activity calls are given as the source filed them. The call rests on the fitted dose curve; in most records, active means well fitted activation curve with a large enough effect in the signal ratio in the repeat runs (not every such curve was filed as active); inconclusive means weak or mixed curves; inactive means flat fitted curve, though single readings scatter; the % refers to the signal ratio. Where a SMILES comes first, the peptide text is derived from it. [ ]: non-standard residue; d: D form. pGlu = O=C1CC[C@@H](C(=O)O)N1

Experiment: qHTS assay to identify small molecule agonists of the hypoxia (HIF-1) signaling pathway (AID 1224846)
Conditions: HRE-bla ME-180 cells, beta-lactamase ratio, 17 h; series mostly up to 76.8 µM; activation: at the top concentration
Source text: U.S. Tox21 Program National Center for Advancing Translational Sciences [NCATS] NIH Chemical Genomics Center [NCGC] U.S. Environmental Protection Agency [EPA] National Institutes of Environmental Health Sciences [NIEHS] National Toxicology Program [NTP] U.S. Food and Drug Administration [FDA] Tox21 Assay Overview: Hypoxia-inducible factor-1 (HIF-1) is the major hypoxia-regulated transcription factor that controls cellular responses to low oxygen concentration. HIF-1 is composed of two subunits: hypoxia responsive HIF-1-alpha and constitutively expressed HIF-1-beta, which is also known as aryl hydrocarbon receptor nuclear translocator. During hypoxic conditions, HIF-1-alpha heterodimerizes with HIF-1-beta and translocates into the nucleus where the HIF-1 complex binds to the hypoxia-response element (HRE) and activates expression of target genes such as VEGF (vascular endothelial growth factor). The HIF-1 pathway is essential to normal growth and development, and is involved in the pathophysiology of cancer, inflammation, and ischemia. Using a beta-lactamase reporter-gene under control of the hypoxia response element, a cell-based assay [CellSensor(TM) HRE-bla ME-180 from Life Technologies, Carlsbad, CA] was used to measure hypoxia-induced signaling. Tox21 10K library compounds were measured for their ability to induce the reporter gene activity.
Tox21 Assay Protocol Summary: HRE-bla ME-180 cells were dispensed at 2,000 cells per well in 6 uL of assay medium containing 0.5% dialyzed FBS into black wall/clear-bottom 1536-well plates using a Multidrop Combi (Thermo Scientific, Waltham, MA) dispenser. After the assay plates were incubated at 37C and 5% CO2 for 5 hrs, 23 nL of compounds dissolved in DMSO, positive controls or DMSO only was transferred to each well of the assay plate using a Pintool station (Kalypsys, San Diego, CA). The assay plates were incubated at 37C and 5% CO2 for 17 hrs. One uL of LiveBLAzerTM B/G FRET substrate (CCF4-AM) (Life Technologies) was added to each well using a Flying Reagent Dispenser (Aurora Discovery, San Diego, CA).
On the % scale 0 is the no-effect control and ±100 the full control effect.

| Compound | activation |
| --- | --- |
| CC1=C(C/C=C(\C)CCC[C@H](C)CCC[C@H](C)CCCC(C)C)C(=O)c2ccccc2C1=O | -0.317% [at 35.5 µM] (inactive) |
| C=CCCC(=O)O | -0.556% (inactive) |
| CCCCOCCOC(=O)CCCCCCCCC(=O)OCCOCCCC | -0.8% (inactive) |
| O=S(=O)(O)c1cccc2c(S(=O)(=O)O)cccc12 | -1.81% (inactive) |
| CCN(CC#N)c1cccc(C)c1 | 0.0793% (inactive) |
| CCCCCCC#CC(=O)OC | 1.38% (inactive) |
| O=C(CO)[C@@H](O)[C@H](O)[C@@H](O)CO | -0.649% [at 35.5 µM] (inactive) |
| COc1cccc(OC)c1C(=O)N[C@@H]1C(=O)N2[C@@H]1SC(C)(C)[C@@H]2C(=O)O | -1.14% [at 35.5 µM] (inactive) |
| c1ccc(CCc2ccccc2)cc1 | -0.293% (inactive) |
| CCCC[N+](C)(CCCC)CCCC | 0.691% (inactive) |
| O=C(c1ccccc1)C1(O)CCCCC1 | 1.28% (inactive) |
| CC(C)C1CCC(O)CC1 (stereo not given) | -0.0768% (inactive) |
| C=C(C)C(=O)OCC(O)CO (stereo not given) | 1.27% [at 35.5 µM] (inactive) |
| [K+] | 0.597% (inactive) |
| C=C(C)C(=O)OCC1CCCO1 (stereo not given) | 2.9% (inactive) |
| Clc1cc(Cl)cc(Cl)c1 | 0.512% (inactive) |
| NC(=O)NC1N=C([O][Al])NC1=O (stereo not given) | -0.895% [at 35.5 µM] (inactive) |
| C=C(C)C(=O)OCCOCCOCCOCCOC(=O)C(=C)C | 1.22% (inactive) |
| CC(C)(C)C(=O)c1ccccc1 | -1.35% (inactive) |
| c1ccc(Cc2ccccc2)cc1 | -0.474% (inactive) |

| Compound | activation |
| --- | --- |
| CCOC(=O)C(=O)CCCCCCl | -1.24% [at 35.5 µM] (inactive) |
| CC1=NN(c2cccc(S(=O)(=O)O)c2)C(=O)C1 | -0.512% (inactive) |
| CC1=NN(c2cc(S(=O)(=O)O)ccc2Cl)C(=O)C1N=Nc1ccccc1 (stereo not given) | -2.57% (inactive) |
| O=[N+]([O-])c1cncn1CCN1CCOCC1 | -0.232% [at 35.5 µM] (inactive) |
| CC1(C)[C@@H]2CC[C@@]1(C)[C@H](O)C2 | -0.459% (inactive) |
| C=CN1CCCCCC1=O | 1.03% (inactive) |
| CC(C)COC(=O)c1ccc(N)cc1 | 1.95% [at 35.5 µM] (inactive) |
| C=CCCCCCCCCC(=O)OCC | -0.973% (inactive) |
| O=S(=O)(O)c1cccc2ccccc12 | -0.256% (inactive) |
| CCCCCCCCCC[N+](C)(C)[O-] | 2.17% (inactive) |
| O=C(O)CCCC[P+](c1ccccc1)(c1ccccc1)c1ccccc1 | 0.204% [at 35.5 µM] (inactive) |
| CCNC(=O)[C@@H]1CCCN1C(=O)[C@H](CCCN=C(N)N)NC(=O)[C@H](CC(C)C)NC(=O)CNC(=O)[C@H](Cc1ccc(O)cc1)NC(=O)[C@H](CO)NC(=O)[C@H](Cc1c[nH]c2ccccc12)NC(=O)[C@H](Cc1cnc[nH]1)NC(=O)[C@@H]1CCC(=O)N1 ([pGlu]HWSYGLRP-NHEt) | -0.614% [at 35.5 µM] (inactive) |
| CC[N+](CC)(CC(=O)Nc1c(C)cccc1C)Cc1ccccc1 (tested in a mixture with another compound) | -0.0679% [at 35.5 µM] (inactive) |
| O=C(O)Cc1csc(-c2ccc(Cl)cc2)n1 | -0.0329% [at 35.5 µM] (inactive) |
| CC[C@H]1OC(=O)[C@H](C)[C@@H](O[C@H]2C[C@@](C)(OC)[C@@H](O)[C@H](C)O2)[C@H](C)[C@@H](O[C@@H]2O[C@H](C)C[C@H](N(C)C)[C@H]2O)[C@](C)(OC)C[C@@H](C)C(=O)[C@H](C)[C@@H](O)[C@]1(C)O | -0.695% (inactive) |
| NO | 0.031% (inactive) |
| CCCCc1nc(Cl)c(CO)n1Cc1ccc(-c2ccccc2-c2nn[nH]n2)cc1 | -1.87% [at 35.5 µM] (inactive) |
| CC(N)C12CC3CC(CC(C3)C1)C2 (stereo not given) | 0.476% [at 35.5 µM] (inactive) |
| CCCn1cc[n+](C)c1C | -0.889% (inactive) |
| CN(C)CCCCCCN(C)C | -0.54% (inactive) |
